Out of some 68,000 compounds screened, about 2,700 (4%) showed an effect of 50% or more. The sample holds strong results, similar compounds and a random draw of the others, so the mix is not that of the screen.

This test has as its system Plasmodium berghei. The test is described as follows: Screen against P. berghei liver stage (PbLuc), transformed with Luciferase, at 2uM. It is filed as functional, HepG2. As to conditions: tested at 2 uM.
For the molecule `CCc1nnc(SCC(=O)N2CCc3[nH]nc(C4CCC4)c3C2)o1`, the INHIBITION is on record as 66.4%. For the molecule `COCCCN1CC2(CCN(C(=O)c3ccc(=O)n(C)c3)CC2)CC1=O`, the INHIBITION is 44.23%. Take `CC(C#N)(NC(=O)COc1ccccc1Br)C1CC1` (stereo not drawn): the INHIBITION is recorded as 8.78%. With `COc1ccc(C(=O)C2CCCN(c3cc(OC)ncn3)C2)c(C)c1` (stereo not drawn), the INHIBITION stood at 60%.

In the case of `CCc1ccc(CN2CCCn3c(nc(Cn4ccnc4)cc3=O)C2)o1`, the INHIBITION is given as 54.56%. On to `COc1ccc(CNC(Cc2ccsc2)c2ncccc2C)cc1OC` (stereo not drawn), for which the INHIBITION is listed as -31.69%. The result for `Cc1ccc2c(n1)N(Cc1cccnc1)CCN(C1CCOCC1)C2` reads -91.9%. The result for `Cn1cc(C(=O)N2CC[C@@H]3[C@@H]2CCN3Cc2ccncc2)cn1` reads 70.31%; that for `Cc1nc(N2CCOc3ccc(CO)cc3C2)c2nc(C)oc2n1`, 34.52%; that for `O=C(CCn1cncn1)Nc1ccc(F)cc1OCC1CC1`, 14.47%.

As for `COc1cccc([C@H]2CN(C(=O)c3ccccc3)[C@@H]3CCCN[C@H]23)c1`, the INHIBITION was 34.48%. For the molecule `CCS(=O)(=O)N1CCc2c(cccc2NCc2nc(C)c(C)o2)C1`, the INHIBITION was -23.97%. The result for `CC(=O)N1CCN(C(=O)c2cnc(OC(C)C)c(Cl)c2)CC1` reads 55.36%; that for `CCCC1C=CCN1C(=O)c1cc(COc2ccc3c(c2)OCO3)[nH]n1` (stereo not drawn), 5.15%; that for `Cc1cc(N2CCC(N(C)C(=O)c3sccc3C)CC2)nc(C)n1`, -82.24%. For the molecule `Fc1cccc(N2CCCC3(CN(Cc4cccnc4)CCO3)C2)c1` (stereo not drawn), the INHIBITION is listed as -18.59%.

In the case of `CN(C)Cc1nn(C)c2c1CCN(C(=O)c1cccnc1)C2`, the INHIBITION is given as 47.97%. The result for `Cc1csc(N2CCN(C(=O)Cc3cccs3)CC2)n1` reads 6.07%.

For `CN1CCC(N(C)CCC(=O)N2CCC(Cc3ccc(F)cc3)CC2)C1` (stereo not drawn), the INHIBITION was 20.36%. The result for `CN(C)c1ccc(NC(=O)NCc2ccccn2)cn1` reads 17.39%; that for `CN(CCCNC(=O)c1ccccc1F)CC(F)(F)F`, 66.74%. The result for `CN(CC(=O)N1CC(C)(C)[C@@](C)(O)C1)Cc1ccncc1` reads 32.07%. As for `COc1ccc(-n2ccc(C(=O)NCCN3CCCCCC3)n2)cc1`, the INHIBITION came to 23.42%. The result for `O=C1CC2(CCN(Cc3ccncc3)C2)CN1c1cccc(F)c1` (stereo not drawn) reads 54.62%.

For the molecule `CC1(C)CN(CC(F)(F)F)CCN1CC(=O)NC1CCCC1`, the INHIBITION is reported as 37.42%. The result for `Cc1cnn(CC2CN(CC(=O)N(C)Cc3ccsc3)CCO2)c1` (stereo not drawn) reads 47.84%; that for `Cc1cnc2c(S(=O)(=O)NCC3CCOC3)cccc2c1` (stereo not drawn), 1.61%. To `COc1ccc(CCN2C(=O)O[C@@H]3CN(C)C[C@@H]32)cc1` belongs -7.29%. To `O=C1NC2(CCN(Cc3cccs3)CC2)CC1c1ccncc1` (stereo not drawn) belongs -13.79%; to `Nc1ncc(-c2ccc(C(F)(F)F)cc2)c(C2CCCNC2)n1` (stereo not drawn), -10.58%.

Take `CCOCCCNC(=O)c1nc2c(s1)CCCN2c1ccc(C)nn1`: the INHIBITION was determined as -14.63%. Turning to `Cc1ccccc1C1CCCN1Cc1nc2c(cnn2C)c(=O)[nH]1` (stereo not drawn), the INHIBITION was determined as -29.69%.

On to `Cc1ccc2c(c1)c(CNC(=O)C1CCN(C(=O)C3CC3)CC1)nn2C`, for which the INHIBITION is -13.72%. For `O=C1CN([C@@H]2CC[C@@H](NS(=O)(=O)c3ccc(F)cc3)[C@H]2O)CCN1`, the INHIBITION is given as 22.95%. To `O=C(c1cnc(-c2cccs2)s1)N1CCCN2CCCC2C1` (stereo not drawn) belongs -38.96%; to `Cc1ccc(CN(Cc2ccccn2)C(=O)CCC2CCCN(C)C2)s1` (stereo not drawn), 50.59%. `CC(C(=O)N1CCn2cncc2C1)N1CCCC1` (stereo not drawn): the INHIBITION is 17.2%.

`CCCN1CCN(Cc2cccc(OC)c2)[C@H]2CS(=O)(=O)C[C@H]21`: the INHIBITION was 37.76%.

Take `CC(C)Nc1cc(-c2c[nH]nc2C2CCN(C(=O)C3CCC3)C2)ccn1` (stereo not drawn): the INHIBITION is 16.43%.

For `COCCN(Cc1ccoc1)S(=O)(=O)c1ccc(OC)c(Cl)c1`, the INHIBITION is listed as 1.04%. The result for `CC1N(C)C(=O)COC12CCN(C(=O)Cc1ccsc1)CC2` (stereo not drawn) reads 2.18%; that for `CCS(=O)(=O)N1CCc2ccc(NC(=O)Nc3ccc(F)cc3F)cc21`, 36.98%; that for `N#Cc1cc2n(n1)CCN(C(=O)CCc1c[nH]c3ccccc13)C2`, 76.29%. As to `CN(C)c1cc(C2CCCN(S(=O)(=O)C3CCCC3)C2)ccn1` (stereo not drawn), the INHIBITION turned out to be 29.89%.

Regarding `CCN1CCC2(COCc3c(C)nc(N4CCOCC4)nc32)C1` (stereo not drawn), the INHIBITION is -9.91%.

Regarding `O=C(NCCN1CCCCC1)c1ccoc1`, the INHIBITION came to 6.12%. For the molecule `O=C(NCCCN1CCCCC1)c1ccc(-n2ccc3ccccc32)s1`, the INHIBITION is given as 13.64%. To `CC[C@@H]1N(CC2CCOCC2)CCC[C@]12CCC(=O)N2` belongs 20.88%; to `Cc1ccc(CN2CCCn3nnc(COCCN(C)C)c3C2)s1`, 23.14%; to `CC(C)Cc1cc(NC(=O)c2ccccn2)n(C)n1`, 7.13%. Consider `CCOc1ccc(C(=O)N(CCOC)Cc2c(C)nn(CC)c2C)o1`, for which the INHIBITION is given as 65.1%. To `COc1ccc(F)cc1C(=O)N(C)[C@@H]1CC[C@@H](O)[C@@H]1O` belongs 16.87%; to `CC(O)CN1CCC(CN(C)Cc2ccc(C#N)cc2)CC1` (stereo not drawn), -3.99%.

The record behind these values is ChEMBL document CHEMBL4513216, “Probing the Open Global Health Chemical Diversity Library for Multistage-Active Starting Points for Next-Generation Antimalarials” (ACS Infect Dis, 2020).
